Inconclusive results are not listed. Entries that show only a call come without a potency. Activity calls are given as the source filed them. Calls come from the whole dose curve; as a rule, active = well fitted inhibition curve with a large enough effect; inconclusive = small, poorly fitted or top-dose-only effect; inactive = flat fitted curve, though single readings scatter.

This test deals with Calcium and integrin-binding protein 1 (Homo sapiens) (UniProt Q99828). Nature of the test: Primary qHTS for Identification of Calcium Integrin Binding Protein 1 (CIB1) Competitor (AID 1508620). Note: top concentration of the series differs between compounds. The settings on record: CIB1-GST / FITC-alphaIIb peptide fluorescence polarization; series mostly up to 114 µM. The method in brief: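 Fluorescence polarization competition: GST-tagged CIB1 (1 uM final) preincubated with compound 15 min at room temperature, then FITC-labelled alphaIIb peptide (100 nM final) added. After 15 min at room temperature, polarization read at Ex 480/Em 540.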
Calcium and integrin-binding protein 1 (Homo sapiens), sequence (Q99828 whole entry, looked up): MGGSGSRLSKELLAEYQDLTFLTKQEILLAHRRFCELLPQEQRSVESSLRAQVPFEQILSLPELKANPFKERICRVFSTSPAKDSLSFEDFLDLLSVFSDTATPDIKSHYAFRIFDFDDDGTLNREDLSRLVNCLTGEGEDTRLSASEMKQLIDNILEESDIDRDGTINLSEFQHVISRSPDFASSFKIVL
(In qHTS, concentration-response curves come from the screen itself.)
Consider `COC(=O)c1cccc(-c2noc(-c3ccccc3F)n2)c1`, for which the Potency entry was “inactive”. The same measure for `Cc1cc(-c2nnc3n2CCCC3)c(C)n1-c1ccccc1`: “inactive”. The same measure for `CC(=O)Nc1sc2c(c1C(O)c1nc3ccccc3s1)CCN(C(C)C)C2` (stereo not drawn): “inactive”; for `O=S(=O)(NC1CCN(S(=O)(=O)c2c(F)cccc2F)C1)c1ccc2c(c1)OCCO2` (stereo not drawn): “inactive”; for `CC(C)(C)N[S+](=O)([O-])c1cccc(-c2nnc(SCc3ccc(C(=O)O)cc3)n2-c2ccc(F)cc2)c1`: “inactive”. `COc1cc(F)c(S(=O)(=O)N2CCCN(S(=O)(=O)c3ccc(N)cc3)CC2)c(F)c1`: the Potency result was “inactive”. For `O=c1c2ccccc2nc2sc(Nc3cccc4ccccc34)nn12`, the Potency entry was “inactive”. The same measure for `COc1cccc(CNc2ccc(S(=O)(=O)Nc3ccc(C)nc3)cc2)c1O`: “inactive”; for `CN(C)c1cccc(-c2cnc(N3CCC(C(N)=O)CC3)nc2)c1`: “inactive”; for `CN(c1cccc2cccnc12)S(=O)(=O)c1ccccc1`: “inactive”.

With `Cc1ccnc(NC(=S)N2CCN(c3ccc(F)cc3)CC2)c1`, the Potency entry was “inactive”. The same measure for `CCc1ccc2oc(=O)cc(CN3CCN(c4ccccc4F)CC3)c2c1`: “inactive”.

On to `N#Cc1c(-c2ccc(F)cc2)no[n+]1[O-]`, for which the Potency result is “inactive”. The same measure for `Nc1c(-c2ccncc2)cc[nH]c1=O`: “inactive”; for `COc1cc(F)c(S(=O)(=O)N2CCCN(S(=O)(=O)c3ccc(NC(C)=O)cc3)CC2)c(F)c1`: “inactive”. In the case of `COc1ccc(C2Nc3ccccc3C(=O)N2Cc2ccccc2)cc1COc1ccccc1OC` (stereo not drawn) it was “inactive”. In the case of `O=C(O)c1ccc(O)c2ncc(-c3ccc(N4CCOCC4)cc3)cc12` it was “inactive”; in that of `O=C1CCc2cc([S+](=O)([O-])NC3CCOCC3)ccc2N1`, “inactive”.

(Values after PubChem BioAssay (NCATS).)
